Most compounds without a hit are left out; they make up all but 3.7% or so of the library.
RGS4 inh – blocks human RGS4-accelerated GTP hydrolysis | P49798 | Transcreener GDP fluorescence polarization, RGS4-accelerated GTP hydrolysis | Potency, µM (titrated, usually from 114 µM), without a hit: at the top dose activity change, negative = inhibition, usual class: inhibitors | 390,000 compounds, 0.039% hits | AID 504845; also: potency is read from the fitted curve at half-maximal effect; % is scaled to controls: 0 for no effect and ±100 for the full control effect; nearly all actives have a fitted effect of over 75% in size
Target sequence (P49798 whole entry, looked up): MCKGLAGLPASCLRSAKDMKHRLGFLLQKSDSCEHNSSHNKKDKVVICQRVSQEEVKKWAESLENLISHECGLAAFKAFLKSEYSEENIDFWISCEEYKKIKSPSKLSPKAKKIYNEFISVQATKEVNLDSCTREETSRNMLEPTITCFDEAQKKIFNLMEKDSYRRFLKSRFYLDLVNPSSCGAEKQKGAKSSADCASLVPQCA
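MLSMR compounds (23 nl, pin-transferred) preincubated 10 min at room temperature with a 500nM (2x) first reagent, then RGS4 at 900nM (2x) plus Transcreener GDP mix added; fluorescence polarization (620/688 nm) read before and after 90 min at 30 °C.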
PTHR1 agonist – activates the human parathyroid hormone receptor PTHR1; HEK293 GP2 PTHR1 cells, GloSensor cAMP luminescence, 1 h; Potency, µM (titrated, usually from 115 µM), for inactives: at the highest dose activation, hits mostly activators; 410,000 compounds, 0.075% hits; AID 743266; also: potency is read from the fitted curve at half-maximal effect; nearly all actives have a fitted effect of over 55% in size
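HEK-293-derived GP2 cells expressing PTHR1 and a GloSensor cAMP reporter, 3,000/well, plated overnight, given luciferin plus IBMX (each 0.5 mM as added) for 1 h at 37 °C, then compound for 1 h at 37 °C. Luminescence was read after 15 min at room temperature.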
DRD3 agonist – D3 dopamine receptor (human) agonism | P35462 | D3R DiscoveRx beta-arrestin cells, luminescence, 90 min | max activation, % | 410,000 compounds, 0.58% hits | AID 652048; in the data active = max activation above about 30%; also: 0% is about no effect
Target sequence (P35462 whole entry, looked up): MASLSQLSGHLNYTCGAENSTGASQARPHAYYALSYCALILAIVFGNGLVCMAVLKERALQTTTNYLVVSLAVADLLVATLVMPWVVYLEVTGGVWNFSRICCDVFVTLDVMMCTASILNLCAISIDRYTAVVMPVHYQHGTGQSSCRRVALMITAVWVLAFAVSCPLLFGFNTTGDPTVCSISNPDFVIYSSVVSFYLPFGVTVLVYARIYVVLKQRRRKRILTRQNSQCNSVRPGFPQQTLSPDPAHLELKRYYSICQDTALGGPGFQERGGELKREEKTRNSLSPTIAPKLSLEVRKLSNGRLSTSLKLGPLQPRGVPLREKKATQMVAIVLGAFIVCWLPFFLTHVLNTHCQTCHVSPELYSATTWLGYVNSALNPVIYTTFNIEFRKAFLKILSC
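Cells at 1500/well, incubated overnight, then treated with pinned compounds (dopamine as control) for 90 min at 37 degrees C. DiscoveRx reagent added for 30 - 60 minutes at room temperature; luminescence read.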
DRD3 antagonist – antagonists of human D3 dopamine receptor | D3R cells, DiscoveRx beta-arrestin luminescence, antagonist mode; active compounds read low | max response, negative = inhibition, % | 360,000 compounds, 2.5% hits | AID 652054; in the data active = max response below about -50%; inconclusive = no clear call, values can overlap the other calls; also: % is scaled to controls: 0 for no effect and ±100 for the full control effect
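Cells plated overnight at 1500 cells/well, then exposed to library compounds with dopamine controls for 90 minutes at 37 degrees C. DiscoveRx reagent added for 30–60 minutes at room temperature; luminescence read, quantitative HTS format.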
B2AR arrestin – beta2AR (human) beta-arrestin recruitment activity | beta-arrestin recruitment to beta2AR, cell-based reporter | Potency, µM (series often up to 46.1 µM), without a hit: top-dose activation, actives largely listed as activators | 330,000 compounds, 0.02% hits | AID 492947;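 also: potency is read from the fitted curve at half-maximal effect; 0% = DMSO controls and full agonism = EC100 isoproterenol or metaproterenol; nearly all actives have a fitted effect of over 65% in size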
BRCA1 expr act – BRCA1 expression activation. MCF7-BRCA1-FFLuc reporter, luminescence, 48 h; response scale: scaled: vehicle 0%, 10 µM genistein 100%. Potency, µM (series often up to 46.1 µM), inactives show top-dose activation, hits mostly activators. 380,000 compounds, 1.1% hits; also: potency is read from the fitted curve at half-maximal effect; nearly all actives have a fitted effect of over 80% in size
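Cells: MCF7-BRCA1-FFLuc, 2000/well. Exposure: 48 h, 37 °C, 5% CO2. Read: luminescence, 15 min post-substrate. Controls: genistein 10 microM (maximal activation), DMSO (neutral).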
Starred values were filed as active, the others as inactive; i = inactive; ? = inconclusive; . = not tested or not shown; [ ] = dose if it differs, or a comment. Unless noted, calls follow the shape of the dose curve; as a rule, active = well fitted curve in the direction sought with a large enough effect; inconclusive = small, poorly fitted or top-dose-only effect, or another doubt; inactive = no such curve, though single readings can be large; an effect the other way counts as inactive or inconclusive.

SMILES | RGS4 inh | PTHR1 agonist | DRD3 agonist | DRD3 antagonist | B2AR arrestin | BRCA1 expr act
CN(Cc1nc(-c2ccccc2)no1)C(=O)c1ccc2c(c1)OCO2 | -6.8% | -2.5% | -7.3 | -50.2* | 0.4% | -3.3%
CNc1ncnc(Sc2nc(N)nc3nc[nH]c23)c1[N+](=O)[O-] | -37.0% | i | -3.9 | 1.6 | . | -92.0%
Cc1ccc(-n2c(C)cc3c2CC(C)(C)CC3=O)cc1C | -27.1% | -21.4%[57.5 µM] | -5.3 | -88.4* | -0.2% | 1.2%
Cc1cccc(OCCCCCN2CCOCC2)c1 | 9.3% | i | -10.2 | ? | -0.4% | 23.8%
NC(=O)CC(NC(=O)Cc1cccc2ccccc12)c1ccc(N2CCCCCC2)c([N+](=O)[O-])c1 (stereo not given) | -20.7% | -16.3% | -36.8 | -68.1* | -0.5% | -22.1%
Cc1cc(/C=C2\SC(=S)NC2=O)c(C)n1C1CC1 | -24.6% | -11.9%[57.5 µM] | -1.7 | 8.7 | 0.3% | 12.6µM*
O=C(NNC(=O)c1cccc(O)c1)Nc1ccc([N+](=O)[O-])cc1 | -14.3% | i | -5.7 | -57.3* | -0.1% | 1.1%
CCCCN(CC)Cc1ccc(CNS(=O)(=O)c2cc3c(cc2Cl)NC(=O)CO3)o1 | 20.5% | 11.3% | -19.0 | . | . | .
COc1ccc(C(C)(C)C)cc1S(=O)(=O)N1CCC(C(N)=O)CC1 | -2.7% | i | -8.4 | -52.4* | -0.5% | -0.3%
CCOc1ccc(/C=C2\CCC(C3CCCC3)C2=O)cc1 (stereo not given) | 6.0% | -4.3% | 5.8 | 4.8 | -0.8% | 3.98µM*
N#Cc1ccc(S(=O)(=O)N2CCN(C(=O)c3cn(-c4ccccc4)nc3-c3cccnc3)CC2)cc1 | 0.0% | 22.1% | -6.0 | -14.7 | . | 19.7%
Cc1ccc(NC(=O)C(=S)NCc2ccco2)cc1 | -25.6% | -32.7%[57.5 µM] | 6.7 | 0.7 | -0.4% | 7.08µM*
Cc1cc(/C=N/Nc2ccc([N+](=O)[O-])cn2)c(C)n1-c1ccccc1 | 18.9% | -13.9% | -4.1 | ? | 0.5% | 10µM*
CCCCNC(=O)C1CCN(C/C(C)=C/c2ccccc2)CC1 | -21.1% | -23.3% | -12.6 | -65.6* | 0.3% | 2.7%
CN1CCN(C(=O)c2ccccc2NS(=O)(=O)c2ccc(F)cc2)CC1 | 6.9% | i | -22.6 | -62.6* | 0.1% | -5.5%
CNC(=O)c1ccc(-c2nc(-c3ccccc3)cs2)cc1 | 23.1% | -4.1% | 5.4 | -3.7 | -0.5% | 2.51µM*
CCN(CC)c1nc(C)nc2c1cnn2CCc1ccccc1 | -20.6% | -17.8%[57.5 µM] | -1.3 | 19.6 | -0.8% | 8.91µM*
Cc1ccc(NC(=O)CSCc2ccco2)cc1 | -14.7% | -8.6% | -3.4 | 7.3 | -0.2% | 10µM*
CCc1nc2ccc(C(=O)NCCCn3ccnc3)cn2c1N(C)Cc1nccs1 | . | -15.9% | -1.1 | 12.9 | . | 0.1%
CC(C)n1nnnc1-c1cccc(Cl)c1 | 27.3% | i | 8.1 | -50.6* | 0.1% | 5.9%
CC(=O)N1CCN(Cc2nc3scc(-c4ccccc4)c3c(=O)[nH]2)CC1 | -18.8% | -1.9% | -2.1 | -10.4 | -0.1% | 0.2%
Cc1onc(-c2c(F)cccc2Cl)c1C(=O)N1CCc2ccccc21 | 25.5% | -9.6% | 33.8* | 7.1 | 0.3% | -21.5%
COC(=O)C(Cc1ccc(OC(=O)c2ccccc2Cl)cc1)N1Cc2ccccc2C1=O (stereo not given) | -37.1% | -24.7% | -5.1 | -6.7 | 3.3% | 6.31µM*
COc1ccc(-c2nc3cc(NC(=O)COc4ccccc4C)ccc3o2)cc1 | -5.2% | -23.4% | 10.8 | . | . | .
CC(=O)c1ccc(NC(=S)N2CCN(CCN3C(=O)c4cccc5cccc(c45)C3=O)CC2)cc1 | -23.1% | i | -7.2 | -16.1 | 0.0% | -31.7%
SMILES | RGS4 inh | PTHR1 agonist | DRD3 agonist | DRD3 antagonist | B2AR arrestin | BRCA1 expr act
CCOC(=O)C1=C(Cc2ccc(Cl)cc2)C(=O)c2ccccc2C1=O | ? | -17.5%[57.5 µM] | -19.7 | -76.1* | 0.2% | -57.8%
COc1ccc(CCN2CC(C(=O)OCC(=O)N(C)Cc3ccccc3)CC2=O)cc1OC (stereo not given) | ? | i | 2.0 | 8.6 | -0.9% | -12.5%
CCCn1c(-c2ccc[nH]c2=O)nc2cc(C)c(C)cc21 | 4.5% | -13.0% | 5.6 | 6.0 | 4.0% | 49.6%
CCOc1ccc(C(=O)N/N=C/c2cc([N+](=O)[O-])cs2)cc1 | ? | -5.9% | 1.0 | -7.9 | -0.2% | 29.9%
COc1c(CC=C(C)C)cc(C2CC(=O)c3c(O)cc(O)cc3O2)c(CC=C(C)C)c1O (stereo not given) | 18.9% | -39.0% | -10.0 | 9.9 | . | -59.8%
COc1cc(NCCCCC(C)N)c2nccc(C)c2c1 (stereo not given) | . | -24.6% | -0.4 | 0.5 | . | -75.4%
COc1cccc(-c2sc3ccc(OC)cc3c2C#CC(C)(C)O)c1 | -14.2% | -5.4% | 70.6* | -11.1 | -0.1% | -30.3%
CCOc1ccc(-c2nc(Cn3c(=O)cc(C)c4c(C)nn(-c5ccccc5)c43)c(C)o2)cc1 | 4.2% | i | 4.8 | . | . | .
COc1cc(-c2nc3ccccn3c2NCc2ccccc2)ccc1SC1CCCCC1 | 4.4% | -41.5% | 87.3* | 117.8 | -0.3% | -10.7%
CN1C(=O)c2ccccc2Cc2c(NCc3ccccc3)ncnc21 | . | -2.3% | 4.5 | 29.8 | . | -5.2%
C=CCc1ccc(OCCOc2cccc3ccc(C)nc23)c(OC)c1 | -21.7% | -34.6% | 9.7 | 12.9 | 0.4% | 2.9%
CCc1cccc(OCCN2CCCC2)c1 | -9.1% | -22.9% | -33.8 | -59.6* | -1.4% | 16.1%
Cc1ccc(OCC(=O)Nc2ccc3c(c2)OCO3)c(C)c1 | -33.4% | -9.0% | 1.6 | 4.2 | -0.1% | 0.0%
Cc1cc(F)ccc1-c1cc(C(=O)NC(C)C)[nH]n1 | . | -8.2% | -6.8 | -5.2 | . | 86.9%
CC(=O)Nc1cc2c3ccccc3n(C)c2cc1[N+](=O)[O-] | 4.9% | i | -12.6 | -13.0 | . | -12.6%
CC(=O)c1ccc(OC2(C)CCN(Cc3ccc4ccccc4c3)C2)cc1 (stereo not given) | . | 14.6% | -25.9 | -29.7 | . | 22.6%
CCC(=O)N1c2ccc(S(=O)(=O)NCc3ccccc3)cc2CC1C (stereo not given) | 3.5% | -21.9% | -0.8 | 3.4 | -0.2% | 24.8%
COC(=O)C1C(=O)c2c([nH]c(C(=O)OC3CCCC3C)c2C)CC1C (stereo not given) | -16.9% | -12.6% | 2.9 | 2.5 | 0.4% | ?
Cc1cc(Nc2ccccc2C)nc(-n2nc(C)cc2C)n1 | -1.3% | i | -7.3 | . | . | .
NC(=O)CC(NC(=O)Cc1cccc2ccccc12)c1ccc(N2CCC(N3CCCCC3)CC2)c([N+](=O)[O-])c1 (stereo not given) | -24.2% | i | 0.0 | 0.0 | -0.7% | -6.3%
CCCCC1=CC2=CC(=O)C(C)(OC(=O)CC)C(=O)C2=CN1c1cccc(C#N)c1 (stereo not given) | -17.0% | -0.6% | 32.4* | -13.2 | . | 7.9%
O=C(Nc1nc(-c2ccccn2)cs1)c1cc(S(=O)(=O)N2CCOCC2)ccc1F | 12.2% | -7.3% | -27.7 | -77.1* | 0.4% | -64.0%
O=C(NCCN1CCOCC1)c1csc2c1CCCCC2 | 12.4% | i | 16.0 | -52.1* | 0.0% | 25.5%

Bioassay records as filed in PubChem.
